Experimental data: PubChem BioAssay AID1347070 (National Center for Advancing Translational Sciences (NCATS), 2019)
About 20 (0.02%) of roughly 94,000 compounds were called active. Roughly 1% stayed inconclusive and do not appear here. Calls come from the whole dose curve; as a rule, active = well fitted activation curve with a large enough effect; inconclusive = small, poorly fitted or top-dose-only effect; inactive = flat fitted curve, though single readings scatter. Only a sample is shown.

assay: qHTS of alpha-syn Inhibitors: NCGC Sytravon Library Screen; conditions: S. cerevisiae alpha-synuclein toxicity rescue, BacTiter-Glo growth, 24 h; series mostly up to 46.1 µM
Excerpt: The goal of this project is to identify new chemical probes capable of reversing the toxicity associated with the Parkinson disease-related protein, alpha-synuclein. Compounds will be selected on their ability to restore growth in yeast cells expressing toxic levels of alpha-synuclein. These compounds will provide a complementary approach to deciphering the tangled mechanisms of toxicity and protection that we have uncovered through genome-wide genetic screens and are beginning to uncover in a large-scale proteomics analysis with mass spectroscopy. To this end, a miniaturized assay was developed to be screened against the Molecular Libraries Small Molecule Repository (MLSMR) to discover alpha-synuclein inhibitors. […] The phenotype of interest will be that of an Activator and this screen is run against the NCGC Sytravon Library collection. NIH Chemical Genomics Center [NCGC] NIH Molecular Libraries Probe Centers Network [MLPCN] MLPCN Grant: NS060957 Assay Submitter (PI): Susan Lindquist, Whitehead Institute/MIT
Dispense 2.5 microL yeast galactose medium per 1536-well plate, pin compound, dispense 2.5 microL alpha-synuclein expressing yeast in galactose medium at OD600=0.02 (pregrown in raffinose medium to mid-log phase) per well, incubate for 24 hr at 30 deg C, and cell growth will be measured using 5 microL of Bactiter/Glo reagent to entire plate and read using Luminescence Protocol in ViewLux.

Compound | outcome
CC(=O)Nc1ccc(C=CC(=O)c2ccc([N+](=O)[O-])cc2)cc1 | inactive
CC1CCCC(NC(=O)COC(=O)c2ccccc2C(=O)N(C)C2CCCCC2)C1C (centres undefined) | inactive
Cc1cc(=O)oc2c3c(cc(OCC(=O)NCCC(=O)N[C@@H](C)C(=O)O)c12)OC(C)(C)CC3 | inactive
COc1ccc(CN2C[C@H]3CON(C)[C@H]3C[C@H]2c2ccc(-c3cccc(F)c3)cc2)cc1 | inactive
O=C(COC(=O)CCc1ccc(S(=O)(=O)N2CCOCC2)cc1)Nc1cccc(Cl)c1 | inactive
CC(=O)NC1C(Oc2ccc(C=O)cc2)OC(COC(C)=O)C(OC(C)=O)C1OC(C)=O (centres undefined) | inactive
CCc1ccccc1OCC(=O)Nc1nnc(C2CC2)s1 | inactive
C=C(C)CNC(=O)c1ccc(OC2CCN(C(=O)COC)CC2)cc1 | inactive
COc1ccc(CCNC(=O)C(=O)NCC2CCCN2S(=O)(=O)c2cccs2)cc1OC (centres undefined) | inactive
CC1(C)OC(=O)C2=C(CC(c3ccccc3)OC2CCc2ccccc2)O1 (centres undefined) | inactive
CCOC(=O)C=Cc1ccc(C(=O)OCC)[nH]1 | inactive
CCOn1c(=O)c(=O)n(O)c2ccccc21 | inactive
COc1ccc(NS(=O)(=O)c2ccc(F)cc2F)cn1 | inactive
CC(C)CN(C(=O)COC(=O)c1ccc(Cl)c(N)c1)c1c(N)n(Cc2ccccc2)c(=O)[nH]c1=O | inactive
CC(=O)c1sc(N)nc1C | inactive
O=C1COc2ccc(S(=O)(=O)NCCc3ccc(Cl)cc3)cc2N1 | inactive
CCCCn1c(N)c(N(CC(C)C)C(=O)C2CSC3(C)CCC(=O)N23)c(=O)[nH]c1=O (centres undefined) | inactive
O=C(CN1C(=O)NC2(CCc3ccccc32)C1=O)NC1CCCCC1 (centres undefined) | inactive
Cc1cc(C)c(NC(=O)CN2C(=O)NC(Cc3ccccc3)C2=O)c(C)c1 (centres undefined) | inactive
O=C(O)c1ccccc1Cc1ccc(F)c2ccccc12 | inactive
CC(C)CCN1CCN(Cc2ccc(C(F)(F)F)cc2)CC1CCO (centres undefined) | inactive
Cc1ccc(C)c(OCCC(=O)OCC(=O)c2ccc3c(c2)NC(=O)CO3)c1 | inactive
CC(=O)Nc1ccc(NC(=O)CSc2ncnc3c2cnn3Cc2ccccc2)cc1 | inactive
CCCc1cc(=O)[nH]c(SCc2cc(=O)oc3c(C)c(C)ccc23)n1 | inactive
Cc1c(NC(=O)C(C)OC(=O)c2c3c(nc4ccccc24)CCC(C)C3)c(=O)n(-c2ccccc2)n1C (centres undefined) | inactive

Compound | outcome
Cc1cc(C(=O)CCC(=O)NNC(=O)c2ccccc2O)c(C)s1 | inactive
Cc1ccc(OCCC(=O)OCC(=O)N2c3ccccc3NC(=O)C2(C)C)cc1 | inactive
O=C(CN1CCOCC1)Nc1cccc([N+](=O)[O-])c1 | inactive
c1ccc(-c2nnc(N3CCOCC3)c3ccccc23)cc1 | inactive
CCOCc1nnc(NC(=O)CCS(=O)(=O)Cc2ccccc2)s1 | inactive
CCCC(C(=O)NC1CCCC1)N(C(=O)Cn1nnc(-c2ccc(C)o2)n1)c1cccc(O)c1 (centres undefined) | inactive
CCN(C(=O)CSc1nnnn1-c1ccccc1OC)C1CCS(=O)(=O)C1 (centres undefined) | inactive
O=c1[nH]c2ccc(S(=O)(=O)N3CCCC3)cc2[nH]1 | inactive
Cc1nnc(SCCCCSc2nnc(C)c(=O)[nH]2)[nH]c1=O | inactive
COc1ccc(N2CCN(C(=S)Nc3ccc(S(N)(=O)=O)cc3)CC2)cc1 | inactive
COc1ccc(/C=N/S(=O)(=O)c2ccccc2)cc1OC | inactive
Cc1ccc([C@H]2N[C@]3(CCCN(CC4CCCCC4)C3=O)[C@H]3C(=O)N(Cc4ccccc4)C(=O)[C@@H]23)cc1 | inactive
CCCCn1c(N)c(N(CCOC)C(=O)c2sc3ccccc3c2Cl)c(=O)[nH]c1=O | inactive
CC(=O)NCc1ccc(S(=O)(=O)NC2CCN(Cc3ccccc3)CC2)cc1 | inactive
CCN(CC(=O)Nc1c(F)cccc1F)C(=O)c1ccc(Sc2nncn2C)c([N+](=O)[O-])c1 | inactive
O=c1[nH]nc(SCCS(=O)(=O)c2ccc(F)cc2)n1-c1ccccc1C(F)(F)F | inactive
Cc1sc2nc(CSCC(=O)NC3CCCCC3)[nH]c(=O)c2c1C | inactive
CC1(C)C[C@H]2C3=CCC4[C@@]5(C)CC[C@H](O)[C@](C)(CO)C5CC[C@@]4(C)[C@]3(C)C[C@@H](O)[C@@]2(CO)[C@@H](O)[C@@H]1O (some centres undefined) | inactive
Cc1c(C(=O)NC(C)C2CC3CCC2C3)cccc1[N+](=O)[O-] (centres undefined) | inactive
O=C(CCNC(=O)c1ccc([N+](=O)[O-])cc1)NC1CCCCC1 | inactive
Cn1c(CSCC(=O)Nc2ccccc2)nnc1SCc1ccccc1 | inactive
Cc1cccc(N(CC(=O)N2CCCC2)S(C)(=O)=O)c1C | inactive
CN(C)C(CNC(=O)c1cc(Br)c(Br)s1)c1ccco1 (centres undefined) | inactive
Cc1ccc(CN2CCC(N3CCC(C(=O)NCC4CCCO4)CC3)CC2)o1 (centres undefined) | inactive
O=C(NCCS(=O)(=O)NCc1ccc(Cl)cc1)c1ccccc1 | inactive

Compound | outcome
CC1=C(C(=O)N2CCOCC2)CC(CC(=O)NCc2ccco2)C(=O)N1Cc1ccc(F)cc1 (centres undefined) | inactive
Cc1ccc(C)n1NC(=O)c1ccc([N+](=O)[O-])cc1 | inactive
COc1ccc(-c2cc(=O)oc3cc(OC(C)C(=O)NCC4CCC(C(=O)O)CC4)ccc23)cc1 (centres undefined) | inactive
CCOc1ccc(C(=O)CCC(=O)NC2=NCCS2)cc1 | inactive
O=C1N/C(=C/c2cccs2)C(=O)N1Cc1ccc(F)cc1 | inactive
C/C(COc1ccccc1)=N\NC(=O)c1nnn(-c2nonc2N)c1-c1ccc(C)cc1 | inactive
CCCCn1c(N)c(N(CC(C)C)C(=O)c2cccc(S(=O)(=O)N3CCN(C(C)=O)CC3)c2)c(=O)[nH]c1=O | inactive
O=C(c1ccc(C(F)(F)F)cc1)C1CCCN(C(=O)c2csnn2)C1 (centres undefined) | inactive
COc1ccc(/C=C/CN2CCN(Cc3ccc(C)cc3)C(CCO)C2)cc1 (centres undefined) | inactive
CCOc1ccc(S(=O)(=O)N2CCCC(C(=O)N3CCC(C(N)=O)CC3)C2)cc1Cl (centres undefined) | inactive
NS(=O)(=O)c1ccc(NC(=S)NNC(=O)c2cccs2)cc1 | inactive
O=C(COc1ccccc1O)NC1CCCC1 | inactive
CC1=C(C(=O)N2CCOCC2)CC(CC(=O)NCCN2CCOCC2)C(=O)N1CCC1=CCCCC1 (centres undefined) | inactive
COc1ccccc1C(=O)NC(=O)COC(=O)c1ccco1 | inactive
O=C(Nc1ccccc1)C1CC(=O)n2c(nc3ccccc32)N1 (centres undefined) | inactive
Cc1ccc(C=O)c([B-](F)(F)F)c1 | inactive
O=C(CNc1ccccc1N1CCCC1=O)Nc1cc(Cl)ccc1-n1cncn1 | inactive
O=C(/C=C/Nc1ccc(S(=O)(=O)Nc2cnc3ccccc3n2)cc1)c1cccnc1 | inactive
CCOC(=O)c1cc(-c2sc(NC(=O)c3ccccc3)nc2C)n(CCO)n1 | inactive
COc1ccc2oc(C(=O)N(CC(C)C)C3CCS(=O)(=O)C3)c(C)c2c1 (centres undefined) | inactive
CN(CCN1CCOCC1)Cc1nc(-c2ccc3c(c2)OCO3)no1 | inactive
COCOCCn1cc(CN2CCS(=O)(=O)N(Cc3ccc(-c4ccccc4)cc3)C(CC(C)C)C2=O)nn1 (centres undefined) | inactive
CCc1nnc(NC(=O)c2ccco2)s1 | inactive
Cn1ccc(=NC=C(C#N)C#N)c2ccccc21 | inactive
COc1cc(NS(=O)(=O)c2ccc(NC(=S)NC(=O)c3ccccc3)cc2)nc(OC)n1 | inactive

Compound | outcome
O=C(OCc1nnc(-c2ccccc2)o1)c1cc(=O)[nH]c2ccccc12 | inactive
O=C1[C@H]2[C@@H](c3ccc(C(F)(F)F)cc3)N[C@]3(CCCN(Cc4ccc(Cl)cc4)C3=O)[C@H]2C(=O)N1Cc1ccccc1 | inactive
Cn1cnnc1SCC(=O)NNC(=O)COc1ccc(Br)cc1 | inactive
Cc1ccc(N(C(=O)Cc2cccs2)C(C(=O)NCC2CCCO2)c2ccncc2)cc1 (centres undefined) | inactive
COc1ccccc1NC(=O)CCSc1nnc(-c2ccc(O)cc2)o1 | inactive
O=C(OCc1cn([C@H]2C[C@H](c3ccccc3)N(C(=O)c3cccs3)C[C@@H]2O)nn1)c1ccccc1 | inactive
COc1ccc(NC(=O)CN(C)C(=O)c2cc(C)oc2C)cc1 | inactive
Cc1noc(C)c1COc1ccccc1C(=O)N(C)CC(=O)Nc1cccc(F)c1 | inactive
COc1ccc(N(C(=O)c2snc(C(N)=O)c2N)C(C(=O)NC2CCCC2)c2ccc(C)o2)c(OC)c1 (centres undefined) | inactive
NS(=O)(=O)c1ccc(NC(=S)NC(=O)c2cccnc2)cc1 | inactive
C=C(C)COc1ccc(-c2nc(N)ncc2-c2ccccc2OC)c(O)c1 | inactive
Cc1cccc(OCC(=O)NCCCNC(=O)c2ccccn2)c1 | inactive
O=C(NC1CCCC1)C1CC(=O)N(c2ccc(F)cc2)C1 (centres undefined) | inactive
CO/N=C/c1cn(-c2ccc(Cl)cc2)nn1 | inactive
CC(OC(=O)c1ccc(NC(=O)CC#N)cc1)C(=O)Nc1ccc(S(=O)(=O)N2CCCC2)cc1 (centres undefined) | inactive
Cc1cccc(C)c1NC(=O)CS(=O)CC(=O)N1CCN(c2ccccc2)CC1 (centres undefined) | inactive
CCOc1ccc(NS(=O)(=O)c2ccc(C(=O)NCC(c3ccccc3OC)N3CCCC3)cc2)cc1 (centres undefined) | inactive
O=[N+]([O-])c1ccc(C(S(=O)(=O)Cc2ccccc2)S(=O)(=O)Cc2ccccc2)cc1 | inactive
O=C(NCc1ccc(Cl)cc1)C(=O)NCC1CCCN1S(=O)(=O)c1cccs1 (centres undefined) | inactive
O=C(CNC(=O)N1CC(=O)Nc2ccccc21)Nc1ccc(Br)cc1F | inactive
O=C(c1ccc(N2CCCC2=O)cc1)N1CCN(c2ccc(C(F)(F)F)cc2[N+](=O)[O-])CC1 | inactive
Cc1ccc(CN2CC(C(=O)N3CCN(S(=O)(=O)c4ccccc4)CC3)CC2=O)cc1 (centres undefined) | inactive
CCN(C(=O)C1CCCN(c2nc(-c3ccc(OC)cc3)no2)C1)c1ccc(OC)cc1 (centres undefined) | inactive
CN(C)c1ccc(C2Nc3ccccc3C(=O)N2NS(=O)(=O)c2ccccc2)cc1 (centres undefined) | inactive
